According to PubChem BioAssay AID720517 (National Center for Advancing Translational Sciences (NCATS), 2013):
Records with an inconclusive call do not appear. A call without a number means that no potency is given here. Active and inactive are the calls of the source. Calls follow the shape of the dose curve; as a rule, active = well fitted activation curve with a large enough effect; inconclusive = small, poorly fitted or top-dose-only effect; inactive = flat fitted curve, though single readings scatter.

Experiment: qHTS for Inhibitors of Cell Surface uPA Generation: FP59 Counterscreen for Cherry-picked Compounds
Details: FP59 anthrax toxin cytotoxicity counterscreen, cells; series mostly up to 115 µM

SMILES | Potency
CCOc1ccc(NC(=S)N2CCC(c3ccc(C)cc3)C2)cc1 (centres undefined) | inactive
COc1ccc(C(C)=O)cc1CSC(=N)N | inactive
COc1ncnc(NS(=O)(=O)c2ccc(N)cc2)c1OC | inactive
CCc1cc(CC)c(/C=N/NC(N)=O)c(CC)c1 | inactive
CCOC(=O)c1c(NC(=O)CC2SC(N)=NC2=O)sc2c1CCC(C)C2 (centres undefined) | inactive
Cc1ccc(NC(=O)c2ccc(=O)[nH]n2)cc1S(=O)(=O)Nc1ccccc1Cl | inactive
COc1ccc(Cc2nnc(Nc3ccc(C)cc3)o2)cc1OC | inactive
CN(C(=O)c1ccccc1C(=O)OCC(=O)NCc1ccccc1)C1CCCCC1 | inactive
CN(C(=O)CCn1c(=S)oc2ccccc21)c1ccc(F)cc1 | inactive
c1csc(CN2CCOCC2)c1 | inactive
CCCNC(=O)COc1coc(CN2CCN(c3ccccc3OC)CC2)cc1=O | inactive
CC(=O)NS(=O)(=O)c1ccc(NC(=O)c2cccc(OCc3c(C)noc3C)c2)cc1 | inactive
CCCN1CCN(C(=O)CCCn2c(C)c3cnn(-c4ccccc4)c(=O)c3c2C)CC1 | inactive
O=C(c1ccccn1)C1CCCN(Cc2cn[nH]c2-c2cc3ccccc3o2)C1 (centres undefined) | inactive
C/C(=N\NC(=O)c1ccccc1)c1c(C)[nH]n(-c2ccccc2)c1=O | inactive
O=C(c1cc(COc2ccc(F)cc2Cl)on1)N1CCCCCC1 | inactive
CC(=O)c1cccc(NC(=O)N2C3CCC2CC(O)(c2cccnc2)C3)c1 (centres undefined) | inactive
Cc1cc(C)n(C(=O)c2cccc([N+](=O)[O-])c2)n1 | inactive
COc1cc(/C=C(/C#N)C(=O)Nc2ccccc2)ccc1OCc1ccc(C(=O)O)cc1 | inactive
O=[N+]([O-])c1cccc2c(N3CCOCC3)ccnc12 | inactive

SMILES | Potency
Fc1cccc(Cl)c1CSc1ccc(-c2cccnc2)nn1 | inactive
COc1cc2c(cc1OC)CN(C(=O)c1ccc(-c3ccccc3)cc1)CC2 | inactive
COc1cc(CCC(=O)OCC(=O)Nc2ccc(C)cc2Br)cc(OC)c1OC | inactive
Cc1ccc(C2=NS(=O)(=O)N(C)C(C(=O)NC3CCCC3)=C2)cc1 | inactive
CCCCn1c(N)c(N(Cc2ccccc2OC)C(=O)COc2ccc(C)cc2)c(=O)[nH]c1=O | inactive
CC(=O)c1ccc(OCCCCOc2ccc(C(C)=O)cc2)cc1 | inactive
CCNC(=S)NNC(=O)c1ccncc1 | inactive
COc1ccccc1N1CCN(CC(=O)c2c(C)[nH]c3ccccc23)CC1 | inactive
O=C(NCCCN1CCCC1=O)c1cccc(Oc2ccccc2)c1 | inactive
COc1ccc(CCNC(=O)COC(=O)CNS(=O)(=O)c2ccc(SC)c([N+](=O)[O-])c2)cc1 | inactive
Cc1cc(N2C(=O)C(O)=C(C(=O)c3ccco3)C2c2ccc(Cl)cc2)no1 (centres undefined) | inactive
COc1ccccc1CN1CC(C(=O)NCc2cccc(C)n2)CCC1=O (centres undefined) | inactive
COc1ccc(-n2nc(C(=O)Nc3cc(OC)c(OC)c(OC)c3)c3ccccc3c2=O)c(OC)c1 | inactive
O=C(c1cccc(F)c1)N1CCN(Cc2cccc(Br)c2)CC1 | inactive
C=CCc1cc(S(=O)(=O)c2ccc(O)c(CC=C)c2)ccc1O | inactive
Cc1oc(-c2ccccc2F)nc1CS(=O)(=O)CC(=O)NC1CCCC(C)C1C (centres undefined) | inactive
Cc1[nH]c2ccccc2c1C(=O)COC(=O)c1cccc(S(=O)(=O)N2CCCCC2)c1 | inactive
Cc1ccc(-c2cc(C(=O)NCC3CCCO3)no2)cc1 (centres undefined) | inactive
COc1cccc(CC(=O)n2nc(N)c3cc4ccc(OC)cc4nc32)c1 | inactive
